Experimental data reported in ChEMBL document CHEMBL4513216, “Probing the Open Global Health Chemical Diversity Library for Multistage-Active Starting Points for Next-Generation Antimalarials” (ACS Infect Dis, 2020).
Among all 69,000 compounds or so, about 8,600 (12%) showed an effect of 50% or more. What follows is part of a selection rich in strong results, with near analogues and random picks from the rest.

tested on: Plasmodium berghei; assay: Screen against P. berghei liver stage (PbLuc), transformed with Luciferase, at 10uM; format: functional, HepG2; settings: tested at 10 uM

| Structure (SMILES) | INHIBITION |
| --- | --- |
| CCCNC(=O)C[S+]([O-])Cc1csc(C2CCCCC2)n1 (stereo not drawn) | 23% |
| O=S(=O)(c1ccccc1)N1C[C@@H]2COC[C@]2(COCC2CC2)C1 | 44.2% |
| Fc1ccccc1Oc1nccnc1C1CCN(C2CCOCC2)CC1 | 25.8% |
| Cc1cnn(CCNCc2cc(C)no2)c1 | 38.8% |
| Cn1nc2c(cc1=O)CN(Cc1nc(-c3ccccn3)no1)CC2 | -19.7% |
| COc1ccc(C(=O)C2CCCN(c3cnccn3)C2)c(C)c1 (stereo not drawn) | 25.5% |
| CC(C)C[C@H](N)COc1cccc(F)c1Oc1ccc(Cl)cc1 | 87.9% |
| Cc1cnn(C2CN(CC(=O)NCCc3cccs3)C2)c1 | 45.7% |
| CN(Cc1nnc2n1CCC2)S(=O)(=O)c1ccc(Br)cc1Cl | 52.6% |
| CCOC(=O)c1cc(C(C)(O)CCC=C(C)C)on1 (stereo not drawn) | 37.8% |
| COc1cccc(C2=CCN(CCN3CCOC3=O)CC2)c1 | 9.37% |
| CS(=O)(=O)NC1CCCN(C(=O)NCc2ccccc2Cl)C1 (stereo not drawn) | 25.4% |
| CN(Cc1ccc(Cl)s1)C(=O)c1ccccc1OCC(N)=O | -93.8% |
| CS(=O)(=O)NCc1nnc2n1CCN(Cc1cccs1)C2 | 34.7% |
| CCc1ncc2c(n1)CN(c1cc(NCCO)nc(N)n1)C2 | -63.2% |
| CC(C)CCn1cc(C(C(=O)O)N2CCC(N3CCSCC3)CC2)cn1 (stereo not drawn) | 3.06% |
| CCN1CCOC(CNCc2ccccc2OCC(=O)N(C)C)C1 (stereo not drawn) | 12.8% |
| O=C(CCCc1ccccn1)Nc1cccc(N2CCCNC2=O)c1 | 11.2% |
| COc1ccccc1C(=O)Nc1c(F)c(C(=O)NCCC(C)C)nn1C | 57% |
| COc1c(CNCCc2c[nH]c3cc(F)ccc23)c(C(C)C)nn1C | 44.2% |
| O=C(Cn1cc(C(=O)O)cn1)Nc1c(Cl)cccc1Cl | 22.6% |
| Nc1nccnc1C1CN(C(=O)c2cnccn2)CCO1 (stereo not drawn) | -9.32% |
| CC(C)C(N)CNS(=O)(=O)Cc1cccc2cccnc12 (stereo not drawn) | 24.2% |
| N#CC1(C(=O)N2C[C@H](Nc3ncccn3)[C@@H](C3CC3)C2)CCOCC1 | -28.4% |
| Cc1nc(C)n(CC2CCCN2Cc2ncc(C(C)(C)C)o2)n1 (stereo not drawn) | 63.5% |
| Cc1ccsc1CN(CCN(C)C)C(=O)C1=NNC(=O)CC1 | 67.2% |
| COC(=O)C(NC(=O)CCc1ccco1)c1cc(F)ccc1F (stereo not drawn) | -4.16% |

| Structure (SMILES) | INHIBITION |
| --- | --- |
| c1ccc(CCN2CCCC(c3ccnc4nccn34)C2)cc1 (stereo not drawn) | 39.1% |
| Cn1cc(C[C@H]2[C@H](O)CCN2Cc2ccc(F)cc2)cn1 | 57.9% |
| CN1CCOC(CNC(=O)CCCOc2cccc(F)c2)C1 (stereo not drawn) | -5.2% |
| CNC(=O)[C@@H]1COC[C@H]2CN(C(=O)c3cccc(OC)c3)C[C@H]21 | 33.4% |
| Cn1nnc2c1CCN(Cc1nccs1)C2COCc1ccccc1 (stereo not drawn) | 15.9% |
| O=S(=O)(C1CC1)N1Cc2[nH]nc(COCC3CC3)c2C1 | 36.4% |
| N#Cc1cccc(Oc2ccc(CN3CCCC3)cc2Cl)n1 | 55% |
| COCC(=O)NC[C@]1(O)CN(Cc2ccc3c(c2)OCCO3)C[C@H]1O | 66.8% |
| COc1ccc(C(C)NC(=O)C2CCN(S(C)(=O)=O)CC2)cc1C (stereo not drawn) | 68.1% |
| Cc1cc(N2CCC(N(C)C(=O)c3cccs3)CC2)nc(C)n1 | 22% |
| Cc1ncc(CC(=O)N2CCC3(CCC(=O)N(C4CC4)C3)CC2)c(=O)[nH]1 | 50.8% |
| Cc1nc(C)n(CC2CCCN2CC(=O)NCCc2ccccc2)n1 (stereo not drawn) | 9.54% |
| COc1ccc(C(=O)NC2CC2)c(OC2CCN(C3CCC3)CC2)c1 | 29.4% |
| CC(C)n1cnnc1CNC(=O)c1cnn(-c2ccccc2)c1 | -20.3% |
| CS(=O)(=O)N1C[C@H]2CC[C@@H](C1)N(C(=O)Cn1ccc3ccccc31)C2 | -7.98% |
| O=S1(=O)C[C@@H]2[C@H](C1)N(Cc1cc(F)cc(F)c1)CCN2CCO | 33.7% |
| COc1ccc2c(c1)C(=O)NC1(CC2)CCN(Cc2cccnc2)C1 (stereo not drawn) | 2.1% |
| Cn1cc(S(=O)(=O)N2CCN(S(=O)(=O)c3ccc(Br)s3)CC2)cn1 | 43.2% |
| FC1(F)CCN(Cc2ccccn2)CC12CCN(c1ncccn1)C2 (stereo not drawn) | 47.5% |
| COC(=O)c1ccccc1S(=O)(=O)NC(=O)c1cccc2c1OCCO2 | -7.36% |
| N#Cc1ccc(NCc2cccc(COC3CCOCC3)c2)nc1 | 7.58% |
| CC(C)(C)CCCC(=O)Nc1ccnn1C1CCS(=O)(=O)C1 (stereo not drawn) | 46.6% |
| CN1CCN(C(=O)c2cccn2C)Cc2cccnc21 | 16.4% |
| COCCn1cc(C(=O)NC2CCS(=O)(=O)C2)c2ccccc2c1=O (stereo not drawn) | 42.8% |
| CCc1nnc(CNC(=O)CCC2CCCCN2C)s1 (stereo not drawn) | 6.72% |
| Cc1cc(C(=O)NCCN2CCCCC2)nn1C(C)(C)C | -22.3% |
